This passage reports z-score and composite z-score results from PubChem BioAssay.

The nature of assay [1]: compound effects on lung adenocarcinoma cell viability – A549, calcein-AM fluorescence, 48 h, basal, profiling panel (AID 1162). Also: test concentration not given here. To be noted: higher = more signal.
A short description of assay [2]: compound effects on differentiated 3T3-L1 adipocyte viability – cell-based, 3T3-L1 adipocytes, calcein-AM fluorescence, 48 h, basal, profiling panel (AID 1163). Also: test concentration not given here. As to conditions: 3T3-L1 adipocytes viability, higher = more signal.
A short description of assay [3]: compound effects on hepatocellular carcinoma cell viability – HepG2, calcein-AM fluorescence, 48 h, basal, profiling panel (AID 1164). Also: test concentration not given here. To be noted: higher = more signal.
Assay [4] is described as follows: compound effects on multiple myeloma cell viability – MM1S, calcein-AM fluorescence, 48 h, basal, profiling panel (AID 1165). Also: test concentration not given here. As to conditions: higher = more signal.
The nature of assay [5]: calcein-AM signal in unstimulated myeloma cells – cell-based, calcein-AM fluorescence, 48 h, PK04 Diversity Set, profiling panel (AID 1166).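 Also: cells grown under basal conditions without added stimulus; test concentration not given here.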 To be noted: RPMI8226 myeloma viability, higher = more signal.
A short description of assay [6]: JC-1 mitochondrial signal, unstimulated HepG2 cells – cell-based, JC-1 fluorescence, 24 h, 100 nL compound, profiling panel (AID 1167). Also: test concentration not given here. As to conditions: HepG2 mitochondrial potential, higher = more signal.
The nature of assay [7]: JC-1 mitochondrial signal, unstimulated adipocytes – cell-based, JC-1 fluorescence, 3T3-L1 adipocytes, 24 h, 100 nL compound, profiling panel (AID 1168). Also: test concentration not given here. As to conditions: JC-1 mitochondrial fluorescence, higher = more signal, called active from +8 up or from −8 down.
The nature of assay [8]: JC-1 mitochondrial signal, unstimulated myeloma cells – cell-based, JC-1 fluorescence, RPMI8226, 24 h, 100 nL compound, profiling panel (AID 1169). Also: test concentration not given here. As to conditions: JC-1 mitochondrial potential fluorescence, higher = more signal.
Assay [9] can be described thus: JC-1 mitochondrial signal, unstimulated MM1S myeloma – cell-based, JC-1 fluorescence, 24 h, 100 nL compound, profiling panel (AID 1170). Also: test concentration not given here. To be noted: MM1S mitochondrial potential, higher = more signal.
A short description of assay [10]: resazurin metabolic signal in A549 cells – cell-based, resazurin fluorescence, 24 h, PK04 Diversity Set, profiling panel (AID 1171). Also: test concentration not given here. As to conditions: A549 viability, higher = more signal, called active from +8 up or from −8 down.
Assay [11] is described as follows: resazurin metabolic signal in HepG2 cells – cell-based, resazurin fluorescence, 24 h, PK04 Diversity Set, profiling panel (AID 1172). Also: test concentration not given here. To be noted: HepG2 viability, higher = more signal.
Assay [12] can be described thus: budding yeast growth changes without added modifier – OD600, strain BY4716, 24 h, basal condition, primary screen (AID 1173). To be noted: S. cerevisiae BY4716 growth, OD600, 24 h; higher = more signal, called active from +8 up or from −8 down.
Assay [13] can be described thus: viability profiling in MM1S myeloma cells – cell-based, resazurin fluorescence, basal, 24 h, PK04 Diversity Set, profiling panel (AID 1174). Also: test concentration not given here. To be noted: higher = more signal, called active from +8 up or from −8 down.
The target in assay [14] is Dihydroorotate dehydrogenase (quinone), mitochondrial (Plasmodium falciparum (isolate 3D7)) (UniProt Q08210). Kind of assay: inhibition of P. falciparum DHODH – biochemical, C-terminal His tag, absorbance 600 nm, primary screen (AID 1175).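 Also: recombinant parasite enzyme with a five histidine tag at its C terminus; test concentration not given here.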 To be noted: PfDHODH enzyme, DCIP absorbance 600 nm; higher = more signal, called active from +8 up or from −8 down.
Assay [15] in a line: inhibition of PAO1 biofilm formation – strain PAO1, LB-PBS medium, absorbance 600 nm, primary screen (AID 1176). Also: test concentration not given here. As to conditions: P. aeruginosa PAO1 growth/biofilm, A600, 12 h; higher = more signal.
Assay [16] is described as follows: growth modulation of vineyard yeast isolate – strain RM11-1a, OD600, basal, 24 h, primary screen (AID 1177).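 Also: cultures grown under basal conditions with no added stressor; test concentration not given here.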 To be noted: S. cerevisiae RM11-1a growth, OD600, 24 h; higher = more signal, called active from +8 up or from −8 down.
Assay [17] is described as follows: growth of efflux-deficient E. coli DRC39 – strain DRC39, OD650, 24 h, E. coli filamentation inducers, primary screen (AID 1178).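 Also: growth measured as culture turbidity by optical density at 650 nm; test concentration not given here.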 To be noted: E. coli DRC39 acrAB, higher = more signal, called active from +8 up or from −8 down.
A short description of assay [18]: growth of efflux-deficient E. coli DRC39 – strain DRC39, OD650, 48 h, E. coli filamentation inducers, primary screen (AID 1179).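 Also: screen aims at cell division blockers that make cells filament.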 As to conditions: E. coli DRC39 delta-acrAB growth, higher = more signal, called active from +8 up or from −8 down.
Assay [19] in a line: viability profiling in RPMI8226 myeloma cells – cell-based, resazurin fluorescence, basal, 24 h, PK04 Diversity Set, profiling panel (AID 1180).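 Also: RPMI8826 multiple myeloma cell line at 5000 cells per well; test concentration not given here.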 To be noted: higher = more signal.
The target in assay [20] is E3 ubiquitin-protein ligase XIAP (Homo sapiens) (UniProt P98170). Put plainly: small molecules binding XIAP protein – biophysical, small-molecule microarray, fluorescence 635 nm, primary screen (AID 1181).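 Also: score merges 667 nm emission and signal to noise over triplicate slides.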 As to conditions: higher = more signal.

Active and inactive are the calls of the source. Unless noted, no rule for the calls is given here.

Chain of Dihydroorotate dehydrogenase (quinone), mitochondrial (Plasmodium falciparum (isolate 3D7)) (Q08210 whole entry, looked up): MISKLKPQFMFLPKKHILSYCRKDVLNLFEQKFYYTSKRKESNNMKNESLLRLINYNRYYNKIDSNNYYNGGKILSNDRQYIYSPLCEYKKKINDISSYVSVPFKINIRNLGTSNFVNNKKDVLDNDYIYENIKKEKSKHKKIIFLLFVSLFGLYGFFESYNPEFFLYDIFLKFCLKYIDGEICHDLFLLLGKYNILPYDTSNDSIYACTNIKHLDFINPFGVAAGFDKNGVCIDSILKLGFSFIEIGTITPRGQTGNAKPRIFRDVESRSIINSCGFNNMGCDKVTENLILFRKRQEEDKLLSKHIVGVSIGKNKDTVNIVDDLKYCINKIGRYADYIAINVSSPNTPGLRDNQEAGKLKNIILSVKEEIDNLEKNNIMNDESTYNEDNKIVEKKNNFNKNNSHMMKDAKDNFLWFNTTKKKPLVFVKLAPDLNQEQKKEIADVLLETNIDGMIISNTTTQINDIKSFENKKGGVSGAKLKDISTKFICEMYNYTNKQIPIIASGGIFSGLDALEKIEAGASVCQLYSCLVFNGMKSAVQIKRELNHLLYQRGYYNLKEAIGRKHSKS
Chain of E3 ubiquitin-protein ligase XIAP (Homo sapiens) (P98170 whole entry, looked up): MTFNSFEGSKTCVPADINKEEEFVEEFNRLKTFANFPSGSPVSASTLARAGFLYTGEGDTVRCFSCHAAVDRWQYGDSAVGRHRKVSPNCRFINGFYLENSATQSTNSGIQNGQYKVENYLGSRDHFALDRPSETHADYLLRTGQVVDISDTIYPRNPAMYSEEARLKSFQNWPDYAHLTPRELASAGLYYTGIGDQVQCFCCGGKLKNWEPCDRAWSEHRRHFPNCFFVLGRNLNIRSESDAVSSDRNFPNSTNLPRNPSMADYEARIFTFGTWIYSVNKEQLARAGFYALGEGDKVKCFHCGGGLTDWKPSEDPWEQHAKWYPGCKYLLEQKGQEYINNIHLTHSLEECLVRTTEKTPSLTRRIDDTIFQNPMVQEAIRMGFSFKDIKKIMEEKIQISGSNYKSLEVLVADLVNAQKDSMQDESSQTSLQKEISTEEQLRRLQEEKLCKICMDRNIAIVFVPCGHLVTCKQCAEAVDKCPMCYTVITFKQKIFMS

As for `COCC(=C=CC[C@@H](O)c1ccc(CO)o1)CCO`, the z-score is 2.82 in assay [1]; 1.72 in assay [2]; 0.783 in assay [3]; 0.178 in assay [4]; 1.94 in [5]; 0.281 in assay [6]. The z-score in assay [7] is -0.24 (inactive); in assay [8], 0.824; in assay [9], -1.08; in [10], 0.559 (inactive); in assay [11], 0.59; in [12], -3.07 (inactive). The z-score in [13] is 0.698 (inactive); in assay [15], 0.862 (inactive); in [16], -3.85 (inactive); in [17], 1.13 (inactive); in assay [18], 1.1 (inactive); in assay [19], 0.529. Also, the composite z-score in assay [14] was -9.96 (active); in [20] it was 0.116.
With `CCCC[C@H]1OB(O)C[C@H]2C1=C(C)C[C@H]1C(=O)N(Cc3ccccc3)C(=O)[C@H]12`, the z-score in assay [1] is 0.601; in [2] it was 0.379; in assay [3] it was -0.152; in assay [4], -0.551; in assay [5] it was -0.0458; in assay [6], -0.432. In addition, the z-score in assay [7] is 0.203 (inactive); in [8], -0.333; in assay [9], 0.625; in assay [10], 0.174 (inactive); in assay [11], 0.589; in assay [12] it was -5.14 (inactive). For the same compound, the z-score in [13] is 0.355 (inactive); in assay [15] it was 0.0481 (inactive); in assay [16], -0.621 (inactive); in assay [17] it was 1.68 (inactive); in assay [18], 0.452 (inactive); in assay [19], 0.156. Moreover, the composite z-score in [14] was -0.231 (inactive); in assay [20] it was -0.0627.
As to `COc1ccc([Si](C)(C)[C@@H]2[C@@H](CCn3cc([C@H](O)c4ccccc4)nn3)O[C@]3(C(=O)N(Cc4ccc(N5C(=O)c6cccc7cccc5c67)cc4)c4ccccc43)[C@H]2C)cc1`, the z-score is -0.725 in assay [1]; 1.91 in assay [2]; -0.394 in [3]; -0.709 in [4]; -1.77 in assay [5]; 2.05 in [6]. Moreover, the z-score was 0.43 (inactive) in assay [7]; -0.964 in assay [8]; 0.209 in assay [9]; -1.92 (inactive) in assay [10]; -0.651 in assay [11]; -0.349 (inactive) in [12]. For the same compound, the z-score in assay [13] was -1.66 (inactive); in [15], 0.65 (inactive); in [16], -0.0915 (inactive); in assay [17], 0.954 (inactive); in assay [18], 0.453 (inactive); in assay [19] it was -1.01. Further, the figures for the composite z-score in assay [14] and in assay [20] were -0.609 (inactive) and -0.157, respectively.
For the compound `CCCC[C@@H]1C[C@H]1[C@@H](NC(=O)c1ccc(-c2ccccc2)cc1)c1ccc(-c2ccccc2)cc1`, the z-score was -1.78 in assay [1]; 0.441 in assay [2]; -0.997 in assay [3]; -2.17 in assay [4]; -2.33 in [5]; -0.922 in assay [6]. In addition, the z-score in assay [7] was -0.949 (inactive); in [8] it was 0.196; in assay [9], -0.391; in [10], 0.719 (inactive); in [11], 0.543; in assay [12] it was -0.498 (inactive). For the same compound, the z-score in assay [13] is -0.271 (inactive); in assay [15], 0.315 (inactive); in [16] it was 0.0066 (inactive); in assay [17] it was -0.836 (inactive); in assay [18], -1.19 (inactive); in assay [19], -0.0454. Further, the results for the composite z-score in assay [14] and in assay [20] were -1.12 (inactive) and 0.359, respectively.
As to `CC(C)OC(=O)CC(=O)CC(O)c1ccc(C#N)cc1` (stereo not given), the z-score was 0.633 in [1]; 0.612 in [2]; 1.01 in assay [3]; 0.526 in [4]; -0.116 in assay [5]; 0.615 in assay [6]. The z-score in assay [7] is 0.497 (inactive); in assay [8], -0.0971; in [9], -1.44; in [10] it was 0.617 (inactive); in [11], 0.602; in [12], -0.0106 (inactive). Besides, the z-score in assay [13] was 0.8 (inactive); in assay [15], -0.088 (inactive); in assay [16] it was -0.608 (inactive); in assay [17], -0.0611 (inactive); in [18] it was 1.44 (inactive); in assay [19] it was 1.43. Further, the values for the composite z-score in assay [14] and in assay [20] were -1.12 (inactive) and -0.194, respectively.
For the compound `CC(C)N1CC=CC23O[C@@H]4C=CCOC(=O)[C@@H]4[C@H]2C(=O)N(CCO)[C@@H]3C1=O` (stereo not given in full), the z-score in assay [1] was -0.237; in [2], 0.253; in assay [3], -0.166; in [4], 1.07; in [5] it was -0.761; in assay [6] it was -0.38. The z-score in assay [7] is 0.0611 (inactive); in [8], 0.223; in assay [9], -0.797; in [10], 0.336 (inactive); in assay [11] it was 0.545; in assay [12] it was 0.684 (inactive). Also, the z-score is 0.813 (inactive) in assay [13]; 0.0683 (inactive) in assay [15]; 0.445 (inactive) in assay [16]; 0.173 (inactive) in [17]; 0.0539 (inactive) in assay [18]; 0.393 in assay [19]. For the same compound, the composite z-score in assay [14] was -1.12 (inactive); in assay [20], 0.0368.
For `Cc1ccc(S[C@]2(C(=O)NCc3ccccc3)CC(=O)N(Cc3ccccc3)[C@@H]2c2ccc(CO)cc2)cc1`, the z-score in assay [1] is 0.778; in assay [2], 0.147; in [3], 0.0772; in assay [4], -0.195; in assay [5] it was -0.615; in assay [6], -0.452. The z-score in assay [7] was 0.645 (inactive); in assay [8], 0.0195; in [9], -0.172; in assay [10], -0.114 (inactive); in assay [11], -0.345; in [12] it was -0.27 (inactive). Moreover, the z-score is 0.0206 (inactive) in assay [13]; 0.429 (inactive) in assay [15]; 0.265 (inactive) in [16]; -0.037 (inactive) in assay [17]; -0.472 (inactive) in assay [18]; -0.0925 in [19]. In addition, the composite z-score is -0.465 (inactive) in assay [14] and -0.121 in assay [20].
In the case of `COC(=O)[C@@]1(Cc2ccccc2)[C@H]2c3cc(C(=O)N4CCCC4)n(Cc4ccc(C)o4)c3C[C@H]2CN1C(=O)c1ccccc1`, the z-score in [1] was -1.25; in assay [2] it was 0.726; in assay [3], 0.252; in assay [4], -1.47; in assay [5], -2.33; in [6], 1.78. Moreover, the z-score in assay [7] was -0.753 (inactive); in assay [8] it was -1.02; in assay [9], -0.449; in assay [10], -0.646 (inactive); in assay [11], -1.59; in assay [12] it was 0.476 (inactive). Also, the z-score in [13] is -1.5 (inactive); in assay [15], 0.399 (inactive); in [16], -0.219 (inactive); in assay [17], -0.691 (inactive); in assay [18], -0.471 (inactive); in assay [19], -2.47. Besides, the composite z-score is -0.376 (inactive) in [14] and 0.0632 in [20].
As for `Cc1cc(C)c(C(O)C2C=CC3C(=O)N(c4ccccc4)C(=O)C3N2Nc2ccc(C#N)cc2)c(C)c1` (stereo not given), the z-score in assay [1] is 0.0841; in assay [2] it was -1.06; in assay [3], 1.33; in assay [4] it was -0.448; in assay [5] it was -0.127; in assay [6], -1.71. Besides, the z-score was -1.51 (inactive) in assay [7]; 0.211 in [8]; -0.308 in assay [9]; 0.0763 (inactive) in [10]; -0.833 in assay [11]; 0.011 (inactive) in assay [12]. In addition, the z-score is 0.0952 (inactive) in [13]; 1.26 (inactive) in assay [15]; 0.384 (inactive) in assay [16]; -0.232 (inactive) in assay [17]; -0.185 (inactive) in [18]; -0.451 in assay [19]. In addition, the figures for the composite z-score in [14] and in [20] were 0.623 (inactive) and -0.253, respectively.
